Source: PubChem BioAssay
UHRF1 binding – blocks human UHRF1 binding to methylated DNA | inhibition, % at 4.4 µM | UHRF1 binding to methylated oligo, TR-FRET | Q96T88 | AID 687016 | 370,000 tested, 0.75% active; in the data active = inhibition above about 21%;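 note: UHRF1 SRA domain binding a hemimethylated CpG hairpin DNA probe; 0% = median of test compound wells and 100% = reference inhibitor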
PLC-beta3 inh – PLC-beta3 (human) inhibition, primary screen | Purified PLC-beta3, fluorogenic substrate, fluorescence | Q01970 | 370,000 tested, 0.18% active | inhibition, % at 12.2 µM; in the data active = inhibition above about 11%;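 note: 0% = median of compound wells on plate and 100% = full blocker control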
PLC-gamma1 inh – inhibitors of human phospholipase C gamma1. inhibition, % at 12.2 µM. purified PLC-gamma1, fluorogenic substrate, fluorescence. 370,000 tested, 0.84% active; in the data active = inhibition above about 9.5%
LEDGF integ inh – blocks HIV-1 LEDGF/p75-dependent DNA integration; TR-FRET IN-LEDGF/p75 DNA integration, Eu/Cy5; inhibition, % at 3.7 µM; 370,000 tested, 0.64% active;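 active = inhibition above the screen-wide mean plus 3 SD, cut at about 13% in these data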;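 note: signal is the Cy5 over europium emission ratio at 671 and 618 nm; 0% = plate median of compound wells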
MBD2 DNA inh – blocks human MBD2 binding to methylated DNA | TR-FRET, MBD2 binding to methylated oligonucleotide | inhibition, % at 4.4 µM | 370,000 tested, 0.31% active; in the data active = inhibition above about 13%
Target sequence (Q9UBB5 whole entry, looked up): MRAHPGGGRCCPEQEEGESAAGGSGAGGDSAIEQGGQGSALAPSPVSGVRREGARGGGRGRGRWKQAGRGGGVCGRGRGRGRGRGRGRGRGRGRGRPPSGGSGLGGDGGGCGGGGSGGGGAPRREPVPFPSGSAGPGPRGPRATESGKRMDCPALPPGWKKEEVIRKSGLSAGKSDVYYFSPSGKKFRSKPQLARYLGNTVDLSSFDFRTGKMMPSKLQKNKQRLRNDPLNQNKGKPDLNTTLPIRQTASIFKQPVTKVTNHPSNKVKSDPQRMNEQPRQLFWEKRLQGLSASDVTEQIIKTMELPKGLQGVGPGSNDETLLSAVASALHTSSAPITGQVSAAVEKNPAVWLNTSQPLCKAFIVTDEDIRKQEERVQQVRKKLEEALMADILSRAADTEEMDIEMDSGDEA
* = called active by the depositor; i = inactive. This is a sample that favours compounds with a hit; in the whole collection about 2.3% have one here.

SMILES	UHRF1 binding	PLC-beta3 inh	PLC-gamma1 inh	LEDGF integ inh	MBD2 DNA inh
CSCCCNc1nc(C)nc2c1nnn2Cc1ccccc1	0	4	5	3	-7
COc1cc(NC(=O)c2ccc3c(c2)OCO3)ccc1NC(=O)C(C)C	66*	1	0	-2	2
COc1ccc(NC(=O)c2cccnc2)cc1	3	-4	2	2	1
Cc1ccc(S(=O)(=O)CC(CN2CCOCC2)N2CCOCC2)cc1 (configuration not stated)	1	1	3	-1	0
Cc1ccc(NC(=S)NNC(=O)CSc2nnc(-c3ccc(C)cc3)n2C2CCCCC2)cc1	-5	2	0	1	-6
C[C@@H]1OCN(C)[C@H]2C[C@H]3c4[nH]c5cccc(-c6cccc(F)c6)c5c4CCN3C(=O)[C@@H]12	0	-37	-25	-4	0
Cc1n[nH]c(C)c1CCC(=O)N/N=C/C=C/c1ccccc1	88*	-1	-3	-3	-3
Cc1cccc(NC2=C(C#N)C(=O)NC3(CCCC3)S2)c1	24*	-11	-1	-2	3
Cc1nc2ccc(C(=O)N3CCN(C(=O)C(Cl)Cl)CC3)cc2n1C1CCCC1	-1	0	0	0	0
O=C1C(=O)N(c2nccs2)C(c2ccccc2F)/C1=C(\O)c1ccc2c(c1)OCCO2 (configuration not stated)	23*	-91	-61	4	9
O=S1(=O)c2ccccc2OC(COCc2ccccc2)CN1C1CC1 (configuration not stated)	26*	1	1	2	7
CCOC(=O)N1CCN(C(=O)C[C@H]2C[C@@]3(C(=O)OC)C(=C[C@H](COCc4ccccc4)O[C@@H]3C)N(Cc3ccc(Cl)cc3Cl)C2=O)CC1	2	0	1	-2	2
COc1cc(OC)c2ccc(=O)oc2c1C(CCN1CCOCC1)c1ccc2c(c1)OCO2 (configuration not stated)	26*	-98	-62	1	4
Cc1ccc(CNC(=O)CN2C(C)CCCC2C)cc1 (configuration not stated)	49*	-1	1	4	-2
CCN(C(=O)C(C)N1C(=O)/C(=C/c2ccco2)SC1=S)C1CCS(=O)(=O)C1 (configuration not stated)	31*	-8	-2	49*	-2
COc1ccc(NC(=O)COc2ccc(CNCCCN3CCOCC3)cc2OC)cc1	4	6	10*	4	-2
COC(=O)c1ccc(NCc2c(O)ccc(O)c2Br)cc1Cl	-1	2	9.8*	15*	-10
O=C(Nc1ccc(OCc2ccccc2)cc1)c1ccccc1	65*	2	2	1	6
O=C(C1CC12CCCC2)N1CCC(CO)(Cc2ccccc2Cl)CC1 (configuration not stated)	45*	6	3	-4	4
C[C@H]1[C@H](NC(=O)C(=NOC(C)(C)C(=O)O)c2csc(N)n2)C(=O)N1S(=O)(=O)O	25*	5	2	-2	2
Cc1ccc(C)c(NC(=O)c2ccc(CS(=O)(=O)Cc3ccccc3C)o2)c1	-1	-1	2	0	2
Cc1cc(C)nc(SCCN2CCCCC2)n1	2	-9	13*	3	-2
COc1ccc(-c2cc(C(=O)OCC(=O)c3c(N)n(C)c(=O)n(C)c3=O)c3ccccc3n2)cc1	1	-47	-28	1	-2
CCCS(=O)(=O)Nc1c(C(=O)OC)[nH]c2ccccc12	22*	-6	-1	1	8
C=CCn1c(-c2csc(-c3ccccc3)n2)n[nH]c1=S	0	-1	8	3	-1
SMILES	UHRF1 binding	PLC-beta3 inh	PLC-gamma1 inh	LEDGF integ inh	MBD2 DNA inh
c1ccc(SCCN2CCN(c3ccccc3)CC2)cc1	4	-4	10*	6	0
COc1ccc(CCNC(=O)Cn2nnc(-c3ccccc3F)n2)cc1OC	2	6	9.9*	6	2
O=C(c1coc2ccc(O)cc12)C1CC1	21*	1	0	-5	-10
CC1CN(C(=O)c2cc3c(=O)n4ccccc4nc3n2C)CC(C)O1 (configuration not stated)	27*	i	i	-2	0
CSc1ccc(OC2CCCCC2NS(=O)(=O)c2ccccc2)cc1 (configuration not stated)	98*	2	-3	-4	2
Cn1c(=O)cc(OCCCC(=O)Nc2cc(-c3cn[nH]c3)ccn2)c2ccccc21	-2	6	1	3	-5
CC(C)COc1ccc(C(=O)N/N=C/c2ccoc2)cc1	30*	-5	2	0	-2
Cc1cc(=O)oc2cc(NC(=O)COc3cccc(C(F)(F)F)c3)ccc12	56*	-229	-202	4	7
Cc1ccc2c(c1)-c1c(cnn1CC(=O)NCCc1ccc(Cl)cc1)CO2	1	0	0	-3	2
CCCCN(CC)CCCNC(=O)c1cc2c(-c3ccc(OC)c(OC)c3)nn(C)c2s1	24*	i	i	-4	12
COc1ccc(C(=O)N[C@@H]2CC[C@@]34CCCN3C(=O)CCC[C@H]4[C@H]2C)cc1	1	2	2	-1	5
CC(=O)ON1C(C)(C)CC(OC(=O)c2ccccc2)CC1(C)C	-2	1	0	-2	2
C#CCNC(=O)C[C@H]1C[C@@]2(C(=O)OC)C(=C[C@H](C3CCCC3)O[C@@H]2C)N(Cc2ccc(Cl)cc2Cl)C1=O	-1	2	3	-6	4
CN(C)C(=O)c1cccc(-c2cnc3c(NC=O)cc(-c4ccccc4Cl)cn23)c1	-5	-53	-37	-1	0
COc1cccc(NC(=S)NCc2ccc(F)cc2)c1	-3	-5	-1	-5	1
CCOc1ccc(OCCCC(=O)N2CCN(S(=O)(=O)c3ccc(Cl)cc3)CC2)cc1	0	-2	2	32*	8
Cc1ccc(S[C@@H](CCN2CC[C@H](C)CCC2=O)c2ccccc2)cc1	2	1	-2	0	0
COc1ccc(-c2nc3c(C)cc(Br)cn3c2CC2CCCCC2)cc1OC	23*	-17	-10	-2	10
O=C(NC1CCCCN(Cc2cccc(Cl)c2)C1=O)c1ccc(COc2ccccc2)cc1 (configuration not stated)	1	2	2	-2	-3
Cc1ccccc1CN1CCCCC(NC(=O)Nc2cccc(F)c2)C1=O (configuration not stated)	-3	3	6	-1	0
Cc1nc(N(C)C)c2sc(=S)n(C)c2n1	27*	0	1	-3	-1
CCCCNS(=O)(=O)CC1NCc2cc(OC)ccc21 (configuration not stated)	-6	-26	-22	2	-10
Cc1ccc(NC(=O)CSc2nnc(-c3cccnc3)n2Cc2ccco2)cc1C	-1	-2	-2	0	9
O=[N+]([O-])c1cccc(COc2ccc(CN3CCCCC3)cc2)c1	21*	-2	1	-5	7
CC1CCCCC1NC(=O)/C(C#N)=C/c1ccccc1F (configuration not stated)	25*	1	-2	-4	10
NNC(=O)C1CC1(c1ccccc1)c1ccccc1 (configuration not stated)	23*	-10	-5	-3	5
C[C@@H]1CN([C@@H](C)COC(=O)C(C)(C)C)C(=O)c2cc(NC(=O)Nc3ccccc3)ccc2O[C@@H](C)CCCCO[C@H]1CN(C)S(=O)(=O)c1ccc(F)cc1	1	5	3	1	2
